PubChem BioAssay AID743152 (Broad Institute, 2013)
The source made the active and inactive calls.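 How the source made its calls: active means compounds that cut cell ATP glow, with a fitted half-effect dose at or under their top tested dose; inconclusive means flat partial loss of 30 to 70 percent, or poor fit; inactive means the rest.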

Experiment: A549 cell cytotoxicity, dose response, cytotoxicity control, CellTiter-Glo luminescence, dry powder, set 2 (AID 743152)
Details: A549 viability, CellTiter-Glo ATP luminescence, 72 h; series mostly up to 26 µM; activity, negative = cytotoxicity: at the top concentration

SMILES	activity, negative = cytotoxicity
C[C@@H]1CC(=O)NN=C1c1ccc(F)c(F)c1	-0.368% (inactive)
C[C@@H]1CC(=O)NN=C1c1ccc(-c2cncnc2)cc1	1.75% (inactive)
C[C@@H]1CC(=O)NN=C1c1ccc(Cl)cc1	-0.617% (inactive)
CCN1N=C(c2ccc(N(CC)CC)cc2)[C@H](C)CC1=O	-8.64% (inactive)
COc1cc2c(cc1OC)-c1cc(=Nc3c(C)cc(C)cc3C)n(C)c(=O)n1CC2	12.6% (inactive)
C[C@@H]1CC(=O)NN=C1c1ccc(N2CCOCC2)cc1	-5.32% (inactive)
CC(=O)Nc1ccc(C2=NNC(=O)C[C@H]2C)cc1[N+](=O)[O-]	4.47% (inactive)
C[C@@H]1CC(=O)NN=C1c1ccc(C2CCCCC2)cc1	4.9% (inactive)
C[C@H]1CC(=O)NN=C1c1ccc(N2CCOCC2)c(F)c1	1.72% (inactive)
O=C1CN2Cc3c(ccc(Cl)c3Cl)N=C2N1	12.6% (inactive)
C[C@@H]1CC(=O)NN=C1c1ccc(N2CCOCC2)c(F)c1	10.5% (inactive)
Cn1c(NC(=O)c2ccccc2)nc2ccccc21	-8.4% (inactive)
CCN(CC)c1ccc(C2=NNC(=O)CC2C)cc1[N+](=O)[O-] (stereo not drawn)	10.5% (inactive)
